Laboratory results from PubChem BioAssay (NCI).
Compounds without any hit were thinned out: in the full panel of roughly 79,000, 15% have a hit. No stated cut-off is given here; in the data, active means growth inhibition above about 70%; inactive means the rest.

Experiments:
[1] = NCI Yeast Anticancer Drug Screen. Data for the rad50 strain (AID 155);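 further: 0% = growth of vehicle-only cultures of the same strain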; conditions: S. cerevisiae rad50 strain growth inhibition; at 50.0 µM; active compounds read high
In short: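 A DNA repair-deficient yeast mutant serves as the test organism; compound-induced growth inhibition is calculated against vehicle-treated cells.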

[2] = NCI Yeast Anticancer Drug Screen. Data for the mec2-1 strain (AID 157); conditions: S. cerevisiae mec2-1 strain, at 50.0 µM, active compounds read high
In short: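 mec2-1 yeast strain, carrying an alteration in DNA damage repair or cell cycle control, was exposed to compounds; growth inhibition was measured relative to vehicle-treated controls.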

[3] = NCI Yeast Anticancer Drug Screen. Data for the sgs1 mgt1 strain (AID 161);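 further: 0% = growth of cultures given vehicle only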; conditions: S. cerevisiae sgs1 mgt1 strain, at 50.0 µM, active compounds read high
In short: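 Compounds are added to genetically altered yeast, and growth is compared with cultures given vehicle alone to give percent inhibition.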

[4] = NCI Yeast Anticancer Drug Screen. Data for the cln2 rad14 strain (AID 165);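 further: 0% = growth equal to vehicle treated cultures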; conditions: S. cerevisiae cln2 rad14 strain, at 50.0 µM, active compounds read high
In short: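 Yeast carrying cln2 and rad14 alterations (cell cycle control and DNA damage repair) were exposed to compounds. Growth inhibition was measured against vehicle-treated controls.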

[5] = NCI Yeast Anticancer Drug Screen. Data for the bub3 strain (AID 167); conditions: S. cerevisiae bub3 mutant strain, at 50.0 µM, active compounds read high
In short: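 Inhibition values come from growth of compound-treated mutant yeast normalised to vehicle-treated controls.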

[6] = NCI Yeast Anticancer Drug Screen. Data for the mlh1 rad18 strain (AID 175); conditions: S. cerevisiae mlh1 rad18 strain growth inhibition; at 50.0 µM; active compounds read high
In short: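 Growth inhibition of the yeast strain was measured after compound exposure and expressed relative to vehicle-treated controls. The strain carries defined defects in DNA damage repair.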

Measured: growth inhibition

Cc1ccccc1NC(=O)CC#N
inactive: [1] 8.15% | [2] -12.3% | [3] 1.5% | [4] 3.85% | [5] -0.7% | [6] 2.2%

Nc1nc(-c2ccccc2)c(N=Nc2ccc([N+](=O)[O-])cc2Cl)s1
inactive: [1] -4.7% | [2] 2.55% | [3] 4.4% | [4] -13.1% | [5] -11.5% | [6] 3.6%

CC1CCC(NC2=NCCO2)C(C)C1 (stereo not drawn)
inactive: [1] -20.4% | [2] 0.4% | [3] -3.85% | [4] -29.4% | [5] -14.1% | [6] -3.35%

OCC(O)C(O)C(OC1OC(CO)C(O)C(O)C1O)C(O)CO (stereo not drawn)
inactive: [1] -1.05% | [2] 37.8% | [3] 26.9% | [4] -2.2% | [5] 13.8% | [6] -3.2%

CCCOC(=O)CC(CC(=O)OCCC)C(=O)OCCC
inactive: [1] -10.9% | [2] 0.55% | [3] -3.75% | [4] -13.4% | [5] 37.2% | [6] -2.5%

C[n+]1ccc(/C=C/c2ccc(O)c(O)c2)c2ccccc21
inactive: [1] 49.8% | [2] 33.5% | [3] 41.2% | [4] 20.5% | [5] 3.5% | [6] 43%

NC(=S)N/N=C/c1cccc(CC(O)(C(F)(F)F)C(F)(F)F)n1
inactive: [1] 2.6% | [2] 7.1% | [3] 3.7% | [4] -28.4% | [5] -2.1% | [6] 24%

CN(C)c1ccc(C2(c3ccc(N(C)C)cc3)OC(=O)c3cc(N(C)C)ccc32)cc1
inactive: [1] 4.55% | [2] -6.2% | [3] -0.75% | [4] -31.7% | [5] 16.4% | [6] 33.7%

CC(I)CNC1=NCC(=O)N1 (stereo not drawn)
inactive: [1] -8.6% | [2] 5.9% | [3] -9.9% | [4] -21.1% | [5] 13.1% | [6] 13%

O=C(O)CNC(=O)CNC(=O)c1ccc2ccccc2n1
inactive: [1] 2.7% | [2] -4.05% | [3] 11.1% | [4] 10.7% | [5] -14.3% | [6] 15.9%

CC(=O)Nc1[nH]ncc1C#N
inactive: [1] 3.05% | [2] -8% | [3] -0.2% | [4] -12.4% | [5] 13.3% | [6] 18%

CC1(C)CSC(C)(C)C(=O)N1
inactive: [1] 4.9% | [2] -1.95% | [3] -3.6% | [4] -6.85% | [5] -2.2% | [6] -1.1%

CC(C)(C)NC(=O)NCCCCCCNC(=O)NC(C)(C)C
inactive: [1] -15.5% | [2] -13.9% | [3] -7.45% | [4] -27.9% | [5] 8.05% | [6] -7.9%

COC1CC(OC2CCC3(C)C(=CCC4C3C(OC(C)=O)C(OC(=O)CC(C)C)C3(C)C(C(C)=O)CCC43O)C2)OC(C)C1OC1CC(OC)C(OC2CC(OC)C(OC3OC(C)C(O)C(OC)C3O)C(C)O2)C(C)O1 (stereo not drawn)
inactive: [1] 31.3% | [2] 6.55% | [3] 21.4% | [4] 16.9% | [5] -1.9% | [6] -83.5%

CCCCCCC(O)C/C=C\CCCCCCCC(=O)O (stereo not drawn)
inactive: [1] -14% | [2] -3.7% | [3] -30.9% | [4] 62.9% | [5] -9.2% | [6] -15.9%

OCC1OC(Oc2ccccc2)C(O)C(O)C1O (stereo not drawn)
inactive: [1] 8.15% | [2] 30.6% | [3] 21.8% | [4] -1% | [5] 33% | [6] 24.1%

O=S(=O)(c1ccc(OCCOc2ccc(S(=O)(=O)N3CCOCC3)cc2)cc1)N1CCOCC1
inactive: [1] 0.55% | [2] 7.75% | [3] 12.6% | [4] -15.4% | [5] 2.95% | [6] -14%

COc1cc(-c2ccc([NH2+][B-](F)(F)F)c(OC)c2)ccc1[NH2+][B-](F)(F)F
inactive: [1] 21.7% | [2] -2.05% | [3] 37.3% | [4] 29.1% | [5] 9.1% | [6] 18.9%

COc1cc(Br)c(Br)cc1Br
inactive: [1] 6.8% | [2] 4.35% | [3] -17.7% | [4] 12.5% | [5] 4.9% | [6] 10.5%

CCCCCCCCCCC(C(=O)O)C1(C(=O)O)CCC(=O)O1 (stereo not drawn)
inactive: [1] -15.7% | [2] -32.4% | [3] -5.8% | [4] 11.4% | [5] -9.4% | [6] -5.25%

COc1ccc(N=Cc2ccc(N(CCC#N)S(=O)(=O)c3ccccc3)cc2)cc1
inactive: [1] 0.2% | [2] -13.3% | [3] 2.05% | [4] 11.2% | [5] 9.25% | [6] -3.15%

O=C1NC(N2CCOCC2)=N/C1=C\c1ccccc1
inactive: [1] 8% | [2] 11.2% | [3] -9.8% | [4] -3.65% | [5] -1.2% | [6] -15.3%

C=COC(=O)N1CCCCC1
inactive: [1] -5.75% | [2] 15.8% | [3] 0.5% | [4] -13.7% | [5] -30.1% | [6] 27.4%

O=C1C(=O)c2ccccc2C(O)=C1CN(CCO)CCO
inactive: [1] 10.8% | [2] 19.8% | [3] 24.2% | [4] -8.25% | [5] 23.4% | [6] 26.2%

CN(C)Cc1ccccc1O
inactive: [1] 4.15% | [2] 17.6% | [3] -3.6% | [4] -17.6% | [5] 5.65% | [6] -51.5%

CCOc1cn(C2CC(O)C(CO)O2)c(=O)[nH]c1=O (stereo not drawn)
inactive: [1] -1.35% | [2] 7.75% | [3] -6.95% | [4] -10.9% | [5] -16.2% | [6] 23.6%

CN(C)c1ccc(NC2COc3ccccc3C2=O)cc1 (stereo not drawn)
inactive: [1] -13.1% | [2] 3.9% | [3] 17.4% | [4] -17.2% | [5] 67% | [6] -6.6%

CC(=O)O[C@H]1CC[C@]2(C)[C@H]3C(=O)C=C4[C@@H]5C[C@@](C)(C(=O)O)CC[C@]5(C)CC[C@@]4(C)[C@]3(C)CC[C@H]2C1(C)C
inactive: [1] 31.2% | [2] 23.8% | [3] 41.5% | [4] 52.1% | [5] 26% | [6] -5.75%

COc1ccc(C(=O)c2ccccc2)cc1OC
inactive: [1] 2.95% | [2] 13.8% | [3] -4.25% | [4] -21.4% | [5] -1.2% | [6] -7.85%

ClCCCOCc1ccccc1
inactive: [1] 8.2% | [2] -13.2% | [3] 3.65% | [4] 16.4% | [5] 11.9% | [6] 6.3%

COc1ccc(C2(C)c3ccccc3C(=O)C(C)(C)C2(C)CC(=O)O)cc1 (stereo not drawn)
inactive: [1] -0.65% | [2] 6.45% | [3] -1.8% | [4] -9.7% | [5] 5.05% | [6] 5.2%

CC1=CC(=O)CCC1c1ccccc1 (stereo not drawn)
inactive: [1] -52.6% | [2] -4.75% | [3] -19.8% | [4] 0.8% | [5] -10.4% | [6] -5.95%

O=C(/C=C/c1cccs1)c1ccc(Cl)cc1
inactive: [1] -26.6% | [2] -41.3% | [3] -9.45% | [4] -2.8% | [5] 2.2% | [6] -4.35%

C=CC(=NC(C)(C)C)Nc1ccc(Cl)cc1
inactive: [1] -13% | [2] -6.8% | [3] -36.2% | [4] -14.6% | [5] -19.2% | [6] 3.4%

N/C(=N\N=C\c1c[nH]c2cc(C(F)(F)F)ccc2c1=O)NO
inactive: [1] -10.9% | [2] -7.45% | [3] 28.4% | [4] 11.1% | [5] 2.9% | [6] 2.25%

Cc1csc[n+]1C/C(=N/O)c1ccc(I)cc1
inactive: [1] 36.2% | [2] -3.75% | [3] 14.8% | [4] 3.65% | [5] 2.75% | [6] 17.1%

CC(=O)C1CCC(CCCC(C)C)CC1 (stereo not drawn)
inactive: [1] 13.9% | [2] -2.4% | [3] -2.75% | [4] -10.4% | [5] 2.4% | [6] 6.2%

O=C(O)COc1ccccc1-c1ccccc1
inactive: [1] -34.4% | [2] -13.7% | [3] -10.6% | [4] -48.5% | [5] 1.55% | [6] -8.6%
